Data on six molecules can be found in PubChem BioAssay (NCI).

Among the test systems are NCI-H23 lung; NCI-H226 lung; NCI-H322M lung; HOP-62 NSCLC; NCI-H460 lung; HOP-92 NSCLC; NCI-H522 lung; A549/ATCC NSCLC; 786-0 renal; COLO 205 colon; DU-145 prostate; K-562 leukemia; MALME-3M melanoma; RXF 393 renal; SF-268 CNS; SF-295 CNS; SF-539 CNS; UACC-257 melanoma; M14 melanoma; MDA-MB-231 breast.
Holding throughout (assay): NCI-60 one-dose screen, 48 h (100 = growth as untreated, 0 = no growth, -100 = all killed)
Holding throughout (settings): 10 µM unless noted

This is part of a sample that, as a whole, favours compounds with a hit. Of some 83,000 tested, about 20% had one in any assay.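 Results are percent growth after 48 hours of single-concentration exposure. 100 means growth as in untreated cells, lower positive values show inhibition; negative values down to -100 show cell death.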 Unmarked numbers belong to inactive results. Activity calls are given as the source filed them. Rule for the calls: active = growth percent below 10; inactive = the rest.

On to `CCCOC(=O)c1nc(N(CC2CCCCC2)C(=O)NC)sc1/N=C/c1ccccc1`, for which the growth was 31.1% in the assay on NCI-H23 lung; 56.8% in the assay with NCI-H226 lung; 57.9% in the assay on NCI-H322M lung; 25.5% in the assay on HOP-62 NSCLC; 2.34% (active) in the assay with NCI-H460 lung; 15.5% with HOP-92 NSCLC. Further, the growth in the assay with NCI-H522 lung is -18.4% (active); in the assay on A549/ATCC NSCLC it was 13.6%; in the assay with 786-0 renal it was 9.27% (active); in the assay with COLO 205 colon, 18.6%; in the assay with DU-145 prostate it was 44.7%; in the assay with K-562 leukemia, 2.2% (active). The growth was 12.4% in the assay on MALME-3M melanoma; -8.78% (active) with RXF 393 renal; 32% in the assay on SF-268 CNS; 15.1% in the assay with SF-295 CNS; -27.9% (active) in the assay with SF-539 CNS; 37.5% in the assay on UACC-257 melanoma. Further, the growth in the assay on M14 melanoma is 6.82% (active).

Consider `Oc1ccc2c(c1)CCc1ccccc1-2`, for which the growth is 108% with NCI-H23 lung; 93.5% in the assay on NCI-H226 lung; 110% with NCI-H322M lung; 83.3% in the assay on HOP-62 NSCLC; 106% with NCI-H460 lung; 97.4% in the assay on HOP-92 NSCLC. Besides, the growth in the assay on NCI-H522 lung was 100%; with A549/ATCC NSCLC it was 98.1%; in the assay with 786-0 renal, 88.1%; with COLO 205 colon, 106%; in the assay with DU-145 prostate, 109%; with K-562 leukemia, 121%. For the same molecule, the growth in the assay on MDA-MB-231 breast is 111%; with RXF 393 renal, 92.6%; in the assay with SF-268 CNS it was 92.1%; with SF-295 CNS, 96.3%; with SF-539 CNS, 89.9%; with UACC-257 melanoma, 99.2%. In addition, the growth in the assay with M14 melanoma was 102%.

In the case of `CC1(C)OCC(COC(c2ccccc2)(c2ccccc2)c2ccccc2)O1` (stereo not drawn), the growth is 104% in the assay on NCI-H23 lung; 92.1% with NCI-H226 lung; 92.2% with NCI-H322M lung; 96.1% with HOP-62 NSCLC; 104% in the assay with NCI-H460 lung; 89.4% with HOP-92 NSCLC. Besides, the growth was 88.8% in the assay on NCI-H522 lung; 86.3% in the assay on A549/ATCC NSCLC; 104% in the assay on 786-0 renal; 109% with COLO 205 colon; 100% in the assay on DU-145 prostate; 111% in the assay with K-562 leukemia. The growth with MDA-MB-231 breast is 91.7%; in the assay with RXF 393 renal it was 116%; in the assay on SF-268 CNS it was 94.2%; in the assay with SF-295 CNS it was 99.2%; in the assay on SF-539 CNS, 104%; with UACC-257 melanoma it was 91.7%. Besides, in the assay on M14 melanoma, the growth is 95.1%.

Take `COc1ccc(NC(=O)/C(=C/N2C(=O)/C(=C/c3ccc(OC)c(OC)c3)NC2=S)C(C)=O)cc1`: the growth in the assay on NCI-H23 lung was 64.5%; in the assay with NCI-H226 lung it was 83.1%; in the assay with NCI-H322M lung it was 71.1%; with HOP-62 NSCLC it was 58.4%; in the assay on NCI-H460 lung, 65.6%; in the assay on HOP-92 NSCLC it was 3.15% (active). Moreover, the growth was 46.8% in the assay on NCI-H522 lung; 63.8% with A549/ATCC NSCLC; 99.2% with 786-0 renal; 107% in the assay with COLO 205 colon; 96.4% with DU-145 prostate; 73% with MDA-MB-231 breast. In addition, the growth in the assay on RXF 393 renal is 85.6%; in the assay with SF-268 CNS it was 78.3%; in the assay with SF-295 CNS, 93.9%; with SF-539 CNS, 85.1%; in the assay on UACC-257 melanoma, 60%; with M14 melanoma, 53.8%.

As for `CN(Cc1ccccc1)c1ccc(SC#N)cc1`, the growth in the assay with NCI-H23 lung was 89.8%; with NCI-H226 lung, 111%; in the assay on NCI-H322M lung, 94.7%; in the assay with HOP-62 NSCLC, 108%; with NCI-H460 lung, 86.6%; with HOP-92 NSCLC, 59.7%. In addition, the growth with NCI-H522 lung was 45.5%; in the assay on A549/ATCC NSCLC, 92%; in the assay on 786-0 renal it was 79.4%; in the assay with COLO 205 colon, 66.4%; with DU-145 prostate, 103%; with K-562 leukemia, 31.8%. Further, the growth in the assay with MALME-3M melanoma was 82.4%; in the assay on RXF 393 renal, 68.3%; with SF-268 CNS, 85%; with SF-295 CNS, 95.4%; in the assay with SF-539 CNS, 87.7%; in the assay with UACC-257 melanoma, 102%. Besides, the growth in the assay on M14 melanoma is 84%.

Take `COc1cc(/C=C2\SC(=S)N(/C=C/c3nc4ccccc4[nH]c3=O)C2=O)cc(OC)c1OC`: the growth is 69.7% in the assay with NCI-H23 lung; 76.6% with NCI-H226 lung; 89.1% with NCI-H322M lung; 65.8% with HOP-62 NSCLC; 92.1% in the assay on NCI-H460 lung; 53.3% in the assay with HOP-92 NSCLC. Also, the growth in the assay with NCI-H522 lung is 60.3%; in the assay on A549/ATCC NSCLC it was 67.5%; with 786-0 renal it was 76.6%; in the assay on COLO 205 colon, 101%; in the assay with DU-145 prostate, 97.7%; with K-562 leukemia it was 88.1%. The growth was 80.1% with MDA-MB-231 breast; 77.7% in the assay with RXF 393 renal; 77.5% in the assay with SF-268 CNS; 88.4% in the assay with SF-295 CNS; 95.2% in the assay on SF-539 CNS; 79.2% in the assay with UACC-257 melanoma. The growth in the assay with M14 melanoma was 75.4%.
